Screens: PubChem BioAssay, National Center for Advancing Translational Sciences (NCATS)
RXFP1 antag – blocks the human relaxin receptor RXFP1 | HEK293-RXFP1, relaxin-stimulated cAMP HTRF, 30 min; hits give low values | Q9HBX9 | 350,000 tested, 0.59% active | activity change, negative = inhibition, % at 57.5 µM;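 active means activity change of -60% or lower, but not beyond a set lower limit; inconclusive means change between -60% and -40%, or beyond the set limit; inactive means change above -40%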; further: on the % scale 0 is the no-effect control and ±100 the full control effect
GRP78 ERSR act – inducers of ER stress response in human glioma cells | U87-MG GRP78 promoter luciferase reporter, 16 h | Potency, µM, for the others: at the highest dose activation, usual class: activators | 420,000 tested, 0.02% active | AID 602332; further: potency means the concentration at half of the fitted maximal effect; series mostly up to about 76 µM; % of control where 0% means no effect; nearly all actives have a fitted effect of over 35% in size
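Stably transfected U87-MG human glioma cells carrying a GRP78-based luminescent sensor were seeded at 1000 cells/well, pin-dosed with compounds and incubated 16 h. Luciferase reagent was then added, and end-point luminescence was read after 10 min at room temperature.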
RXFP1 ag – RXFP1 (human) receptor agonism. HEK293T-RXFP1 cAMP TR-FRET, 30 min; response scale: percent of porcine relaxin response, buffer zero. Potency, µM (titrated, usually from 57.5 µM), for inactives: top-dose activation, usual class: activators. 370,000 tested, 0.3% active. AID 2676; further: potency means the concentration at half of the fitted maximal effect; on the % scale 0 is the no-effect control and ±100 the full control effect; nearly all actives have a fitted effect of over 60% in size
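cAMP rise read by TR-FRET after 30 min, 37C compound exposure (up to 58 uM) in RXFP1-transfected HEK293 cells with Ro 20174 present. EC50 from Hill-equation fits, with 29 nM porcine relaxin as 100% and buffer as basal.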
PTHR1 agonist – agonists of human PTHR1 parathyroid hormone receptor; Q03431; HEK293 GP2 PTHR1 cells, GloSensor cAMP luminescence, 1 h; Potency, µM (titrated, usually from 115 µM), for the others: at the highest dose activation, hits mostly activators; 410,000 tested, 0.075% active; further: potency means the concentration at half of the fitted maximal effect; nearly all actives have a fitted effect of over 55% in size
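HEK-293-derived GP2 cells expressing PTHR1 and a GloSensor cAMP reporter, 3,000/well, plated overnight, given luciferin plus IBMX (each 0.5 mM as added) for 1 h at 37 °C, then compound for 1 h at 37 °C. Luminescence was read after 15 min at room temperature.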
hERG WT inh – inhibitors of human wildtype KCNH2 potassium channel; Q12809; activity change, % at 1.84 µM; U2OS, BacMam KCNH2, thallium flux FluxOr; hits give low values; 340,000 tested, 0.37% active;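 active means maximum activity change below -70%; inconclusive means maximum activity change between -70% and -50%; inactive means maximum activity change above -50%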; further: on the % scale 0 is the no-effect control and ±100 the full control effect
Target sequence (Q12809 whole entry, looked up): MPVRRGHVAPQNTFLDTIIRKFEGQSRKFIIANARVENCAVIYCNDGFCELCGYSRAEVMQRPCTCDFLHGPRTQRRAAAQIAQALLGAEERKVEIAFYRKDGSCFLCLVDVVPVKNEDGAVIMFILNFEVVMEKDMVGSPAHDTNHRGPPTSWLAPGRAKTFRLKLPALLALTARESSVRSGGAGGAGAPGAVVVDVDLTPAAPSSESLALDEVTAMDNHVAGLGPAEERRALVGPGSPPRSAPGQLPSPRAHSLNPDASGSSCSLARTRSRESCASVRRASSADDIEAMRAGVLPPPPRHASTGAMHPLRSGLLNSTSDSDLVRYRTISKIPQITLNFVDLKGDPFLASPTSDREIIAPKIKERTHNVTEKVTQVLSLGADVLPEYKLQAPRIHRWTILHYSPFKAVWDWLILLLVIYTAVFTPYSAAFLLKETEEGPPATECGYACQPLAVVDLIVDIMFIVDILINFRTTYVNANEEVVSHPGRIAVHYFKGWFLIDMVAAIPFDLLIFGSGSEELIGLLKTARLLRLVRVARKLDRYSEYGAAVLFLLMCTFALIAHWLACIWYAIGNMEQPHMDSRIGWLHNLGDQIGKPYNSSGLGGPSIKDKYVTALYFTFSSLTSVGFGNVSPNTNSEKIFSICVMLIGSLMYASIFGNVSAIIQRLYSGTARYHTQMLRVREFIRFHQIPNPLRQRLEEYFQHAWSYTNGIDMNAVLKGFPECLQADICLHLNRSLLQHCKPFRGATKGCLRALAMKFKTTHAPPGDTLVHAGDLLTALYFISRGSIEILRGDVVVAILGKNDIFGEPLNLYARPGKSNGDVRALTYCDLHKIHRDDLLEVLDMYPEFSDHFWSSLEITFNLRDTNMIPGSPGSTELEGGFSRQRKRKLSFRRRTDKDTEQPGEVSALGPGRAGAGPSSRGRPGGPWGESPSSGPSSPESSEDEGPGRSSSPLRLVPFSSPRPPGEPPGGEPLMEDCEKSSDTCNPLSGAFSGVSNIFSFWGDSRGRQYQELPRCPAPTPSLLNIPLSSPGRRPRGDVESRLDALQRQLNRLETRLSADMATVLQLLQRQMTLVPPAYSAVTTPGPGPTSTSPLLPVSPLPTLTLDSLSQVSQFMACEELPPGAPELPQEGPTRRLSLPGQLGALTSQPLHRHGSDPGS
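U2OS cells transduced with wild-type KCNH2 virus are loaded with FluxOr dye for 45 min, and thallium flux is measured in kinetic reads before and after stimulation buffer. Rate constants are normalized to DMSO controls.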
KCNH2 3.1 block – KCNH2 3.1 (human) potassium channel inhibition; U2OS KCNH2 3.1, thallium flux FluxOr; hits give low values; activity change, % (tested at about 1.8 µM); 340,000 tested, 0.95% active;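 active means maximum activity change below -70%; inconclusive means maximum activity change from -70% to -50%; inactive means maximum activity change above -50%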;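 further: thallium influx rate constant from kinetic fluorescence after stimulation buffer; on the % scale 0 is the no-effect control and ±100 the full control effect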
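Channel expression came from 3.1 mutant virus (1.77 x 10^8 /mL) applied to suspended U2OS cells for 4 h. Flux was tracked with FluxOr dye plus Red40 quencher, and kinetic rate constants normalized to controls.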
Starred values were filed as active, the others as inactive; i = inactive; ? = inconclusive; nt = no result shown; [ ] = remark or other dose. Sampled rows, rich in hits. Any-hit rate of the full collection: about 1.4%. Unless noted, the call rests on the fitted dose curve; in most records, active means well fitted curve in the direction sought with a large enough effect; inconclusive means small, poorly fitted or top-dose-only effect, or another doubt; inactive means no such curve, though single readings can be large; an effect the other way counts as inactive or inconclusive.

SMILES | RXFP1 antag | GRP78 ERSR act | RXFP1 ag | PTHR1 agonist | hERG WT inh | KCNH2 3.1 block
CC(C)(C)OC(=O)NCc1ccc(CNC(=O)c2ncn(Cc3ccccc3)c2C(=O)NCc2ccc(CNC(=O)OC(C)(C)C)cc2)cc1 | nt | 2% | nt | -20% | nt | nt
CCCCN(CCCC)CC(O)CN1C(=O)NC(C)(C)C1=O (stereo unspecified) | -8 | -6% | 0% | i | -3 | -3
CCC(Oc1ccccc1)C(=O)N1CCC(C(N)=O)CC1 (stereo unspecified) | -6 | 3% | 1% | -23%[57.5 µM] | -109* | -2
CNC(=O)c1cc2cc(OC)ccc2n1CCN(C)C | -11 | -4% | 2% | 20%[57.5 µM] | 2 | 1
CCc1ccc(CNC(=O)C2CCN(C(=O)N3CC(CC)Oc4ccc(C)cc43)CC2)cc1 (stereo unspecified) | -68* | -5% | -1% | -89% | nt | nt
COc1cc2c(cc1OC)[C@@H](NC(=O)Cc1ccc(F)cc1)[C@H](OCc1ccccc1)C2 | nt | -2% | nt | ? | -16 | -131*
O=C(Cn1c(C(F)(F)F)nc2ccccc21)N/N=C/c1ccco1 | -20 | -1% | 1% | i | -12 | -41
COc1ccc(-n2c(SCC(=O)Nc3ccccc3)nnc2-c2ccoc2C)cc1 | 0 | -5% | nt | i | -9 | -105*
COc1cccc2cc(C(=O)C3=C(O)C(=O)N(Cc4ccco4)C3c3cccnc3)oc12 (stereo unspecified) | 8 | -2% | 25µM* | i | -1 | 10
COCC(C)n1c(SCC(=O)Nc2oc(C)c3c(C)n[nH]c(=O)c23)nc2ccccc2c1=O (stereo unspecified) | -7 | -2% | 3% | -44% | -10 | 9
COc1cc(OC)c(C2C(C#N)=C(N)OC3=C2C(=O)CC(C)(C)C3)cc1OC (stereo unspecified) | -1 | -4% | -1% | -11% | 16 | 12
CC(NCC(=O)NC(=O)NC1CCCC1)c1ccc(Cl)cc1Cl (stereo unspecified) | -63* | 1% | -2% | i | -48 | ?
O=C(Nc1ccc2[nH]ncc2c1)c1cccc(F)c1 | 3 | 1% | 3% | i | 4 | -1
CC(C)COc1ccc(C(=O)N(CC(=O)Nc2ccccc2C(F)(F)F)Cc2ccco2)cc1 | 9 | -6% | 2% | i | -2 | 1
O=C(CCl)N1CCN2C(=O)c3ccccc3C12c1ccc(Cl)cc1 (stereo unspecified) | -14 | -17% | 0% | -34% | -5 | 3
Cc1sc2nc[nH]c(=S)c2c1-c1ccccc1 | -91* | -6% | 3% | -8% | ? | 15
Cn1nc(C(=O)NCCOc2ccccc2)c2ccccc2c1=O | -1 | 1% | 5% | -4% | 5 | -119*
O=C(C1=C(Nc2ccccc2)c2ccccc2S(=O)(=O)N1)c1ccccc1 | 6 | -1% | -1% | -21% | 5 | 5
Cc1ccc(C(=O)NNC(=O)c2n[nH]c(=O)c3ccccc23)cc1C | 1 | -1% | -1% | i | 6 | -79*
Cc1ccc(C)c(N2CCN(C(=S)Nc3ccc4nc(N5CCOCC5)cc(C)c4c3)CC2)c1 | -15 | 3% | 3% | -11% | -77* | -85*
O=C(Nc1cccc(-c2nc3ccccc3s2)c1)C1=COCCO1 | -80* | 6% | -1% | -11% | -1 | 7
CCCCNC(=O)c1ccc(Cn2c(=S)[nH]c3c([nH]c4ccc(OC)cc43)c2=O)cc1 | -85* | 7% | 3% | i | -3 | -8
COc1cccc(C(NC(C)=O)c2nc(-c3cccc(NC(C)=O)c3)cs2)c1 (stereo unspecified) | nt | 3% | nt | ? | nt | nt
CC1(NC(=O)c2cccc(S(=O)(=O)N3CCN(c4ccc(F)cc4)CC3)c2)CCS(=O)(=O)C1 (stereo unspecified) | -5 | -4% | 0% | -32% | -16 | -10
CCN(CC)C(=O)c1sc2[nH]c(=S)n(-c3ccccc3)c(=O)c2c1C | -67* | -2% | 11% | -8%[57.5 µM] | -30 | -9
O=[N+]([O-])c1ccc(CN2CCN(c3ncccn3)CC2)cc1 | -6 | -5% | 2% | -45% | 11 | 0
